log2 fold change data for eight targets are collected here from the supplement of paper PMC12819154, “High-throughput peptide-centric local stability assay extends protein–ligand identification to membrane proteins, tissues and bacteria” (Nature Structural & Molecular Biology, 2025).

UniProt Q13555, sequence (Q13555 whole entry): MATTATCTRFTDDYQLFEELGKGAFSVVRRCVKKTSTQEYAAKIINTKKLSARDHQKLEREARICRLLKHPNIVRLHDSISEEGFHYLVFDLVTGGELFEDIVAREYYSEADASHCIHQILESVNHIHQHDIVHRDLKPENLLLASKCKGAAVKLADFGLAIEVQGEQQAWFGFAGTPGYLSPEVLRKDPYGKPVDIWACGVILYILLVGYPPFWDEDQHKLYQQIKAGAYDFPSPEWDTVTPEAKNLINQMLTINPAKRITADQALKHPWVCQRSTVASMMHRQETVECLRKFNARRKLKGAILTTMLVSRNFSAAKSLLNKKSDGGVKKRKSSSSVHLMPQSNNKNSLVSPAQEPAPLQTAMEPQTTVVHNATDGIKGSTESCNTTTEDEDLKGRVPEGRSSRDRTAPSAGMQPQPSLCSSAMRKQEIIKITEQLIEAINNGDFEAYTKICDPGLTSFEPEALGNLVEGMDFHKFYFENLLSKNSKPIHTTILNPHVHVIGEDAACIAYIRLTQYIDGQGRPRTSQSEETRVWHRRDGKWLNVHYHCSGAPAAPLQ
UniProt P56192, sequence (P56192 whole entry): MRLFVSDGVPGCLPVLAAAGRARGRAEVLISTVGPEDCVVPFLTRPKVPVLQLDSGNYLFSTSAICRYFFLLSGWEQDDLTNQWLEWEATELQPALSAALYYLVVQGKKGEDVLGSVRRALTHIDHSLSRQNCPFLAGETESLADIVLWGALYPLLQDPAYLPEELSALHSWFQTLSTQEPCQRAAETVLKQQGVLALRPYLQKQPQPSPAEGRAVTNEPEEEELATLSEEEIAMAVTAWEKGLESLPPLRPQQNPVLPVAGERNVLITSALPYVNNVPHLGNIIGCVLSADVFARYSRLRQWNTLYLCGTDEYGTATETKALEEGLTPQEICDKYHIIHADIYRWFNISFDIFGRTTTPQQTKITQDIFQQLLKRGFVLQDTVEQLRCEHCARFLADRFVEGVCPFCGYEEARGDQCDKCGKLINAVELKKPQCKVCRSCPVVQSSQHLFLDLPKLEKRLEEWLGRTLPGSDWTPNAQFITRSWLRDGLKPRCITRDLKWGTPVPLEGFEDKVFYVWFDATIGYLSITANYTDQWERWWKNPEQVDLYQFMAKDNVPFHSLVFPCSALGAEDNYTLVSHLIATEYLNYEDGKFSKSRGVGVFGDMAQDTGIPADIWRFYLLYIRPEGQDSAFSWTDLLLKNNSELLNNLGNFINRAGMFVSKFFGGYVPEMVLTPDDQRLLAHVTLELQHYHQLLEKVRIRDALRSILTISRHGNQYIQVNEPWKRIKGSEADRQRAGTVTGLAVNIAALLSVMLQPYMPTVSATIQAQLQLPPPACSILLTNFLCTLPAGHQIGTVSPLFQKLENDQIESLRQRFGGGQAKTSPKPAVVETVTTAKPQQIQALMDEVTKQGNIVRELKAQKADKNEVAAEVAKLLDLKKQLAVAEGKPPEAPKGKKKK
UniProt Q96GX5, sequence (Q96GX5 whole entry): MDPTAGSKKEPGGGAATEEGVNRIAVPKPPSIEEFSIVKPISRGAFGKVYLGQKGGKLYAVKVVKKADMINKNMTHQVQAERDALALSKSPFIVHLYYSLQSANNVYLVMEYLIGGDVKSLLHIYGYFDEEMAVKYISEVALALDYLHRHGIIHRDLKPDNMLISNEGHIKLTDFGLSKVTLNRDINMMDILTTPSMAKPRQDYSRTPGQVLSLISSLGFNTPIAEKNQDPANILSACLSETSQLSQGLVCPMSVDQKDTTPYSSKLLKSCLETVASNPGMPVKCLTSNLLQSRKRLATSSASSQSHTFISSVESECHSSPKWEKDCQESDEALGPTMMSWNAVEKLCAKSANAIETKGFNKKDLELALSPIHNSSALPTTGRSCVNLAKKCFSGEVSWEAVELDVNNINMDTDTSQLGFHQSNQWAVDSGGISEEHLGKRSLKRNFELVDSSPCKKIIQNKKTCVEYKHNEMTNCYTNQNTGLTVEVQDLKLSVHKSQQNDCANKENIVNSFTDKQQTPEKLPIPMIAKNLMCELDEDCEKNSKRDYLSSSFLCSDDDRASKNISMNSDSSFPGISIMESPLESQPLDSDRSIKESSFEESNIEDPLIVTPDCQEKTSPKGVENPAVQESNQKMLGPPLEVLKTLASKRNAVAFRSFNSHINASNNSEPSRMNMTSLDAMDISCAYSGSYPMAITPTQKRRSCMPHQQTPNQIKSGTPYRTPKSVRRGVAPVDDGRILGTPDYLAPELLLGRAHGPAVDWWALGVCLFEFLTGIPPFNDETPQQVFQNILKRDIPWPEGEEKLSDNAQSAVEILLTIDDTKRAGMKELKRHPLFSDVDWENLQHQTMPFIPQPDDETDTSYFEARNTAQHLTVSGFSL
UniProt Q9NVS9, sequence (Q9NVS9 whole entry): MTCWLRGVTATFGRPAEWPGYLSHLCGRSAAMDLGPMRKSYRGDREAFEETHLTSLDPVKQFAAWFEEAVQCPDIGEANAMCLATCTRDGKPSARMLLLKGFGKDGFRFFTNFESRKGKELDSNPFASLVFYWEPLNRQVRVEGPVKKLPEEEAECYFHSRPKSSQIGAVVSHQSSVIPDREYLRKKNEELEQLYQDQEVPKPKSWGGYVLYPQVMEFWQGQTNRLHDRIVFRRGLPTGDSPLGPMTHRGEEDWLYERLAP
UniProt P19784, sequence (P19784 whole entry, looked up): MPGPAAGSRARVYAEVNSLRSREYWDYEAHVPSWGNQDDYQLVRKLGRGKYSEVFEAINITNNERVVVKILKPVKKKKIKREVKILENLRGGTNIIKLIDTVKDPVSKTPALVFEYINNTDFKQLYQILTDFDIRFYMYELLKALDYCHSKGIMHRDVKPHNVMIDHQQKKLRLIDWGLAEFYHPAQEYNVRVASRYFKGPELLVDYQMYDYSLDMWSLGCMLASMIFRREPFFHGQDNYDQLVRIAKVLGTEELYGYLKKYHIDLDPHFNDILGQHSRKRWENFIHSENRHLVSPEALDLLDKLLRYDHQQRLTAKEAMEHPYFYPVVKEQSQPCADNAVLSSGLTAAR
UniProt Q9BQG0, sequence (Q9BQG0 whole entry): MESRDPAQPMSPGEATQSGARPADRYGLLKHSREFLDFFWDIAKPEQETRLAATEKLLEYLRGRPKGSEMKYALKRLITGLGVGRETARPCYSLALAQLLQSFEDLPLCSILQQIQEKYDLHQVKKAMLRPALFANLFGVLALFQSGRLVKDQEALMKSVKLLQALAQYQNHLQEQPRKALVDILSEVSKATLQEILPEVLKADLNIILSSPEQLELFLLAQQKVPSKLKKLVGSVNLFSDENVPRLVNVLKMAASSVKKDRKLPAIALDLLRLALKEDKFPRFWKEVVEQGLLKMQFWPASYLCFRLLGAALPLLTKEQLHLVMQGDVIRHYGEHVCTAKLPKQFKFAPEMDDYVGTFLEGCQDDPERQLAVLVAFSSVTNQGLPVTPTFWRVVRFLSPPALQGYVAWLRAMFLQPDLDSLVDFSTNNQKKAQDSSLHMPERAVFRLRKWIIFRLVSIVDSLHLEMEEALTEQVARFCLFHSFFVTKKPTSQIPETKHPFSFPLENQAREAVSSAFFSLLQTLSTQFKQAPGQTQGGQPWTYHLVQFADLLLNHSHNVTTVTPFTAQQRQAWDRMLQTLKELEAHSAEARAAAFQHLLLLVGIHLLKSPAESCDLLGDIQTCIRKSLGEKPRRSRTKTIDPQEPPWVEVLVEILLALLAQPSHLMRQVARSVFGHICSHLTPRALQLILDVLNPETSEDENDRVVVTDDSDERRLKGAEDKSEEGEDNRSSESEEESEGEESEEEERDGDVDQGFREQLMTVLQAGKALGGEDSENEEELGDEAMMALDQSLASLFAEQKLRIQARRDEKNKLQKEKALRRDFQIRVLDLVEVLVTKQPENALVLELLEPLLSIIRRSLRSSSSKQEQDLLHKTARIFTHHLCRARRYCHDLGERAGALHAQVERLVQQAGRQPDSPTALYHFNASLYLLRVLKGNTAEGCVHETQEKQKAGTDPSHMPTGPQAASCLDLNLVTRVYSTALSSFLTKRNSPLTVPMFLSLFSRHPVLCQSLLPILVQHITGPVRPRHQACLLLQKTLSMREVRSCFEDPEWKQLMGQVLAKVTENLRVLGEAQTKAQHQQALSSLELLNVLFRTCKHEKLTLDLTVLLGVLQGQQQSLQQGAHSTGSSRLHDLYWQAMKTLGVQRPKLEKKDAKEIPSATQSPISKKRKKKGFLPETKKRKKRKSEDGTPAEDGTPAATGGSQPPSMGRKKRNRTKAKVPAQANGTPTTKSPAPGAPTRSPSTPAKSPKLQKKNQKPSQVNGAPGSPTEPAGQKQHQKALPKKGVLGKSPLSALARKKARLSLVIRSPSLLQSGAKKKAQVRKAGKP
UniProt Q9H9C1, sequence (Q9H9C1 whole entry): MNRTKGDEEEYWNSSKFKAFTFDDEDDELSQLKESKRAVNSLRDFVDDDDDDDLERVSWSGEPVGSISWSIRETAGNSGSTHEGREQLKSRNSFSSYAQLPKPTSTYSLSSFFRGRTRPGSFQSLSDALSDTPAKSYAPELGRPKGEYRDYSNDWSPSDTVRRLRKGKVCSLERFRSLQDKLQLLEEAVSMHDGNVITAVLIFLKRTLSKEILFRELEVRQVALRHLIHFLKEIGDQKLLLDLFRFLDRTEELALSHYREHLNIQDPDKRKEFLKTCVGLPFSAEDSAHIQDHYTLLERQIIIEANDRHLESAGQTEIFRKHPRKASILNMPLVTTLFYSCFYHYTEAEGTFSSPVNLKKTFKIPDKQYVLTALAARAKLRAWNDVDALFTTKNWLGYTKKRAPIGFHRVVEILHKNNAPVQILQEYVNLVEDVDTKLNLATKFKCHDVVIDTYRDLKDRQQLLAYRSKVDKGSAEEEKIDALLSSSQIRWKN

Compound in the assay: CN[C@@H]1C[C@H]2O[C@@](C)([C@@H]1OC)n1c3ccccc3c3c4c(c5c6ccccc6n2c5c31)C(=O)NC4 [staurosporine]
The assay can be described thus: log2 fold change of tryptic peptide abundance, ligand vs vehicle (limited proteolysis) (log2 ratio); higher = more trypsin-susceptible (destabilized). As to conditions: ligand concentration: 20 uM; sample: K562 cleared lysate; digestion: 4 min, 22 C (HT-PELSA RT4min, Orbitrap Astral).
As for “UniProt Q9H9C1 (peptide sequence: LLLDLFR, peptide start residue: 239)”, the log2 fold change was -1.26.
Under “PRKACB (peptide sequence: QIEHTLNEK, peptide start residue: 85) (UniProt P22694)” stands 1.81.
With “MYBBP1A (peptide sequence: VLKGNTAEGCVHETQEK, peptide start residue: 933) (UniProt Q9BQG0)” the figure was 2.16.
With “UniProt P19784 (peptide sequence: HLVSPEALDLLDKLLR, peptide start residue: 292)” the figure was -2.25; with “PNPO (peptide sequence: SSQIGAVVSHQSSVIPDR, peptide start residue: 164) (UniProt Q9NVS9)”, 1.66; with “MASTL (peptide sequence: IAVPKPPSIEEFSIVKPISR, peptide start residue: 24) (UniProt Q96GX5)”, -1.05.
As for “CAMK2G (peptide sequence: GAILTTMLVSR, peptide start residue: 302) (UniProt Q13555)”, the log2 fold change is -1.14.
In the case of “MARS (peptide sequence: SCPVVQSSQHLFLDLPK, peptide start residue: 440) (UniProt P56192)”, the log2 fold change turned out to be 0.233.
